Compound activity deposited in PubChem BioAssay by National Center for Advancing Translational Sciences (NCATS).
Hits are enriched below; roughly 13% of the tested compounds scored in any of these assays.
Pf growth 96h – P. falciparum growth inhibition at 96 hours; Potency, µM (titrated, usually from 28.7 µM), inactives show top-dose activity change, negative = inhibition, hits mostly inhibitors; P. falciparum luciferase reporter growth, 96 h; 320,000 compounds, 6.9% hits; AID 504834; further: potency means the concentration at half of the fitted maximal effect
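Two parasite generations (96 h, 37 C, 5% CO2) of compound exposure in infected erythrocytes (0.05% parasitemia, 2% hematocrit). Luciferase-reporter P. falciparum; decreased luminescence indicates inhibited growth, aimed at apicoplast-acting delayed death.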
HCMV antiviral – inhibitors of human cytomegalovirus. AID 1259415. 410,000 compounds, 4.5% hits. HFF cells, HCMV-luciferase reporter, 72 h; hits give low values. activity change, negative = inhibition, % at 57.5 µM; in the data active means activity change below about -60%; inconclusive means no clear call, values can overlap the other calls; inactive means above about -39%
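Inhibition of viral replication was scored as loss of reporter luminescence in HFFs infected with HCMV-luciferase (MOI 1 PFU/cell) for 72 h; compounds tested at 2 doses, normalized to buffer and Salinomycin controls.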
Pf growth 48h – inhibits P. falciparum growth in the first generation, 48 h; P. falciparum luciferase growth in erythrocytes, 48 h; Potency, µM (doses to about 28.7 µM), without a hit: at the top dose activity change, negative = inhibition, hits mostly inhibitors; 310,000 compounds, 5.9% hits; AID 504832; further: potency means the concentration at half of the fitted maximal effect
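Growth was read as firefly luciferase luminescence after a 48 h, 37 C, 5% CO2 exposure of compounds to reporter-bearing P. falciparum cultures (0.1% parasitemia, 2% hematocrit final) in Albumax-supplemented RPMI 1640.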
HCV inhibitor – blocks hepatitis C virus. Huh7.5.1 HCVcc-Cre infection, luciferase reporter, 44 h. Potency, µM (highest dose often 41.8 µM), for inactives: at the top dose activity change, negative = inhibition, most hits filed as inhibitors. 340,000 compounds, 3.4% hits; further: potency means the concentration at half of the fitted maximal effect
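Cells (1,000/well) were plated 4 h before compound, then infected with HCVcc-Cre virus (~0.5 moi). After 44 h further culture, infection was read as luciferase luminescence following a 15 min substrate incubation at room temperature.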
An asterisk follows results filed as active; i = inactive; ? = inconclusive; nt = not tested or not shown; [ ] = dose if it differs, or a comment. Unless noted, the call rests on the fitted dose curve; in most records, active means well fitted inhibition curve with a large enough effect; inconclusive means small, poorly fitted or top-dose-only effect, or another doubt; inactive means no such curve, though single readings can be large or run the other way. On the % scale 0 is the no-effect control and ±100 the full control effect.

SMILES	Pf growth 96h	HCMV antiviral	Pf growth 48h	HCV inhibitor
COc1ccc(CN(C)C(=O)C(Cc2ccccc2)NC(=O)c2ccccc2)c(OC)c1 (stereo not drawn)	?	-18.4	10.4µM*	?
Cc1ccc(NC(=S)NCc2ccc3c(c2)OCO3)cc1C	-14.2%	11.0	-1.6%	8.3%
O=C(NNc1nc2ccc(Cl)cc2s1)c1cc(-c2cccs2)nc2ccccc12	7.38µM*	87.5	?	-3.0%
CCN1CCCC1CNC(=O)C(=O)NC(C)C (stereo not drawn)	18.9%	-33.9	39.8%	21.6%
CCC(=O)Nc1sc2c(c1C(N)=O)CCN(C(C)=O)C2	8.4%	19.2	-1.5%	2.0%
COc1cccc(-c2nc(S(=O)(=O)c3ccccc3)c(N3CCCCC3)o2)c1	nt	-1.7	nt	nt
CCCCCCSc1ccc(-c2nc3ccc(Cl)cn3c2NC2CCCCC2)cc1	nt	-20.6	nt	17.4%
O=C(O)c1ccc2c(c1)C(=O)N([C@H](Cc1ccc3ccccc3c1)C(=O)O)C2=O	16.2%	nt	-23.8%	nt
CC1CCN(C(=O)CSc2nnc(NC(=O)Nc3ccccc3)s2)CC1	nt	-32.9	nt	nt
Cc1ccc(Cl)cc1N1CCN(c2cccc[n+]2C)CC1	0.738µM*	-92.6*	4.15µM*	0.6%
CCNC(=O)CC1C(=O)N(c2ccc(F)cc2)C(=O)N1Cc1ccc(OC)c(OC)c1 (stereo not drawn)	nt	9.6	nt	nt
Cc1nnc(N2CCN(c3cccc(Cl)c3)CC2)c2c1nnn2Cc1ccc(F)cc1	nt	12.2	nt	nt
COc1cc(S(=O)(=O)Nc2cccc3cn[nH]c23)c(OC)cc1C	2.94µM*	-5.1	10.4µM*	-2.5%
COc1ccc(CCN(C)C2CCCN(S(=O)(=O)N(C)C)C2)cc1OC (stereo not drawn)	nt	15.3	nt	-0.8%
CC(=O)NC(c1ccc(N(C)C)cc1)c1cc(Cl)c2cccnc2c1O (stereo not drawn)	nt	-100.3*	nt	nt
CCn1c(COc2cccc3cccnc23)nnc1SCC(=O)O	31.3%	4.9	nt	20.9%
O=c1c2cnn(-c3ccccc3)c2nc(-c2cccs2)n1-c1cccc(Cl)c1	?	-75.7*	13.1µM*	?
CC1C/C(=N/N=C2/NC(=O)CS2)CC(C)(C)C1 (stereo not drawn)	10.4µM*	-12.4	-12.0%	-5.9%
Cc1ccc(S(=O)(=O)N(CC(=O)N2CCN(c3ccccc3F)CC2)C2CCCCC2)cc1	10.4µM*	nt	nt	-8.7%
COC(=O)c1ccccc1NC(=O)CCCOc1cc(=O)n(C)c2ccccc12	nt	-99.4*	nt	nt
Cc1ccc(S(=O)(=O)N2CCc3cc(C(=O)Nc4c(F)cccc4F)ccc32)cc1	nt	-14.3	nt	nt
Cn1c(=O)n(Cc2ccccc2Br)c2ccccc21	-4.6%	-61.8*	-16.9%	-12.5%
COc1ccc(OC)c(Nc2ncnc3sccc23)c1	29.2%	45.9	-19.6%	?
COc1ccc(C2c3ccc(O)cc3Oc3ncn(CCN4CCOCC4)c(=N)c32)cc1 (stereo not drawn)	-27.4%	-6.1	?	11.2%
Cc1ccc(CN2CCCn3nc(C(=O)NCCC(C)C)cc3C2=O)cc1	nt	18.7	nt	nt
SMILES	Pf growth 96h	HCMV antiviral	Pf growth 48h	HCV inhibitor
COc1cc(OC)c(N(C)C(=O)C2CCCN(c3ncnc4c3nc3n4CCCCC3)C2)cc1Cl (stereo not drawn)	nt	5.5	nt	nt
O=C(/C=C/Nc1ccccc1O)c1ccco1	15.3%	-8.8	71.3%	5.8%
Fc1ccc(N2CCN(c3nc(CN4CCOCC4)nc4scc(-c5ccccc5)c34)CC2)cc1	7.38µM*	-24.0	11.7µM*	?
O=[N+]([O-])c1cc(Cl)c2cccnc2c1O	-26.8%	-73.8*	-6.0%	11.5%
CCc1ccc(CNc2ccc(O)cc2)cc1	56.4%	nt	11.7µM*	-3.5%
CCN(CC(O)CON=C1c2ccccc2-c2ccccc21)S(=O)(=O)c1ccc(Cl)cc1 (stereo not drawn)	?	-31.1	?	10µM*
CCn1c(SCC(=O)Nc2ccccc2C)nc2nc3c(cc2c1=O)COC(C)(C)C3	?	-5.7	?	10µM*
COc1ccc(N2CCN(C(=O)CSc3nnc(-c4cc5ccccc5cc4O)n3C)CC2)cc1	106.8%	-66.8*	?	?
O=C(CNC(=O)c1ccc(S(=O)(=O)N2CCCC2)cc1)N/N=C/c1ccc(Cl)cc1	-23.4%	11.6	-17.9%	-7.5%
CC(C)c1ccc(S(=O)(=O)Nc2cc3c(cc2NCc2ccccc2)n(C)c(=O)n3C)cc1	nt	10.6	nt	nt
Cc1nn(CC(=O)Nc2ccccn2)c(=O)c2ccccc12	3.6%	-0.9	6.3%	10.0%
Cc1c([N+](=O)[O-])c2ccc(O)cc2n1-c1ccccc1	?	-67.7*	-5.3%	?
Cc1cccc(CN2CCCC(C(=O)Nc3ccc(-c4cscn4)cc3)C2)c1 (stereo not drawn)	9.28µM*	-32.8	?	nt
O=C(CSc1ncnc2scc(-c3ccccc3)c12)N1CCN(Cc2ccc3c(c2)OCO3)CC1	?	-29.1	-1.0%	?
CCOc1cc(-c2ccc(OC(=O)c3ccccc3F)cc2)cc(=O)c2c(C)oc(C)c12	nt	64.5	nt	nt
O=C(Nc1cc(Cl)ccc1O)c1cc2nc(-c3ccc4c(c3)OCO4)cc(C(F)(F)F)n2n1	nt	-5.5	nt	nt
CC(NC(=O)CSc1nc2sc3c(c2c(=O)n1-c1ccccc1)CCCC3)c1ccccc1 (stereo not drawn)	-24.7%	-80.7*	11.7µM*	0.8%
CCOc1cc(CN2CCC(CO)(Cc3cccc(C(F)(F)F)c3)CC2)ccc1OC	10.4µM*	-26.0	?	?
O=S(=O)(c1ccccc1)c1nc(-c2ccc(F)cc2)oc1NCc1ccccc1	nt	-8.6	nt	nt
O=[N+]([O-])c1cc(C(F)(F)F)ccc1Cl	43.4%	-69.2*	3.9%	?
CC(C)(C)OC(=O)Nc1ccccc1-n1nnnc1C(C(=O)c1ccccc1)N1CCN(c2ccccn2)CC1 (stereo not drawn)	nt	-5.0	nt	nt
CCN1CCc2c(sc(NC(=O)C3COc4ccccc4O3)c2C(N)=O)C1 (stereo not drawn)	-7.0%	-71.2*	33.3%	nt
CC(=O)Nc1ccc(-c2cc(C(=O)O)c3cc4ccccc4cc3n2)cc1	nt	8.4	nt	nt
O=C1C=C(NCCN2CCOCC2)C(=O)c2cnccc21	1.65µM*	nt	1.47µM*	?
Cc1cccc(C)c1OCC(=O)Nc1ccc2c(c1)OCCO2	11.7µM*	8.4	26.7%	-25.0%
SMILES	Pf growth 96h	HCMV antiviral	Pf growth 48h	HCV inhibitor
CC(=O)Oc1c(/C=C(\C#N)C(N)=O)[nH]c2ccccc12	-14.8%	-20.5	10.4µM*	?
CCCC(=O)NC(c1ccco1)c1c(O)ccc2ccccc12 (stereo not drawn)	?	-83.6*	?	-11.2%
CC1CC1C(=O)Nc1nc(-c2ccccn2)cs1 (stereo not drawn)	3.7µM*	3.5	nt	-10.6%
COC(=O)c1ccc(C(=O)OC)c(NC(=O)c2cnn3c(C(F)F)cc(-c4ccccc4)nc23)c1	nt	0.0	nt	nt
O=C1c2cccc3cccc(c23)C(=O)C1(O)O	nt	-68.9*	nt	-25.8%
Cn1c(O)c(/C=N/N2CCOCC2)c(=O)n(C)c1=S	36.2%	19.6	13.1µM*	20.2%
Cc1ccc(N2C(=O)CC(NNc3nc4ccccc4s3)C2=O)cc1C (stereo not drawn)	24.1%	-78.6*	5.9%	29.4%
